HT1080-NT tox – kills 2HG-producing HT-1080-NT fibrosarcoma cells. HT-1080-NT fibrosarcoma viability, CellTiter-Glo ATP luminescence, 48 h. Potency, µM (highest dose often 46.1 µM), for inactives: at the top dose activity, negative = less viability, most hits filed as cytotoxic. 360,000 tested, 1.6% active. AID 686970;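 further: NT is the 2HG producing partner of a matched IDH1 knockdown line; potency means the concentration at half of the fitted maximal effect; 0% = DMSO-treated cells and -100% = media-only wells without cells; nearly all actives have a fitted effect of over 55% in size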
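Luminescent CellTiter-Glo readout after 48 hours of compound exposure at 37 degrees C defined viability of HT-1080-NT cells. Activity was normalized to DMSO wells and cell-free media wells; concentration-response curves were fitted and assigned curve classes.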
IL-1B inflam inh – blocks inflammasome-driven IL-1 beta release; THP-1 LPS/ATP IL-1B secretion, AlphaLISA, 16 h; hits give low values; 360,000 tested, 4.7% active; activity change, % at 57.5 µM; in the data active means activity change below about -50%; inconclusive means mostly about -30% to -49%
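Secreted IL-1B measured by AlphaLISA bead assay after 16 h compound exposure of THP-1 cells; compounds (final up to 57.5 uM) added 1 h before LPS (250 ng/mL) and ATP (1.25 mM) stimulation; lower signal means less secretion.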
ALOX12 inh – blocks human arachidonate 12S-lipoxygenase | P18054 | purified 12hLO, xylenol orange hydroperoxide absorbance | Potency, µM (series often up to 108 µM), for inactives: at the highest dose activity change, negative = inhibition, usual class: inhibitors | 580,000 tested, 1.1% active; further: potency means the concentration at half of the fitted maximal effect
Target sequence (P18054 whole entry, looked up): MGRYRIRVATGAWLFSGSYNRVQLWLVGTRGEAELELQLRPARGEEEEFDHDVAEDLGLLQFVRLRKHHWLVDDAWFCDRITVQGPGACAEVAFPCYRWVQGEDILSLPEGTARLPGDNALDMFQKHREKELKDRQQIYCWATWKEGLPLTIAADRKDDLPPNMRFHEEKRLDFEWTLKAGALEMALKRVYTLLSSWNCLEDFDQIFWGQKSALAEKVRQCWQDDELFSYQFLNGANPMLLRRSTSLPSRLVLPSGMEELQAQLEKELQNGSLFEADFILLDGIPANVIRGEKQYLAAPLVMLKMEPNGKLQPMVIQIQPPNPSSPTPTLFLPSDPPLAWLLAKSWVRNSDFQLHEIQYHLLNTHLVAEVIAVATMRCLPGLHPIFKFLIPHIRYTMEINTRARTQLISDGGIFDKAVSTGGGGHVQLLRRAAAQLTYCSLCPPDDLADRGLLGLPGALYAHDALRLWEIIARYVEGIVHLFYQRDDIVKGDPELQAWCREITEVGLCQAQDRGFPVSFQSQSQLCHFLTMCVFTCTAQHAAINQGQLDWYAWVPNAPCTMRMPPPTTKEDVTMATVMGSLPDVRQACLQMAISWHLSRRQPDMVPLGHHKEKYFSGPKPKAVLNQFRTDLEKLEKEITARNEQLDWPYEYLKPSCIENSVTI
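Purified human 12hLO at 150 nM in 25 mM Hepes, 0.01% Triton X-100, pH 7.0, preincubated 15 min at room temperature with compound. Reaction started with 40 uM arachidonic acid, 30 min at room temperature. Hydroperoxide measured by Fe-xylenol orange, 573/405 nm absorbance ratio.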
DT40 TDP1 CPT – DT40-hTDP1 cell growth loss with CPT; chicken DT40 Tdp1-/-;hTDP1 cells + 20 nM CPT, ATP luminescence, 48 h; Potency, µM (series often up to 46.2 µM), without a hit: at the highest dose activity change, negative = growth inhibition, usual class: inhibitors; 420,000 tested, 12% active; further: potency means the concentration at half of the fitted maximal effect; nearly all actives have a fitted effect of over 55% in size
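Chicken DT40 Tdp1-/- cells complemented with human TDP1, 400 cells/well, exposed to compounds plus 20 nM camptothecin for at least 48 h at 37 C; viability read as ATP content by CellTiter-Glo luminescence.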
HT1080 IDH1KD tx – HT-1080 IDH1 knockdown cell toxicity (counter line); AID 686971; Potency, µM (highest dose often 46.1 µM), inactives show at the highest dose activity, negative = toxicity, hits mostly cytotoxic; 360,000 tested, 2% active; HT-1080 IDH1 knockdown viability, ATP luminescence, 48 h;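 further: potency means the concentration at half of the fitted maximal effect; 0% = DMSO wells and -100% = cell-free medium wells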
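After a 2 h attachment period, IDH1KD HT-1080 cells took pin-transferred compound for 48 h at 37 °C; ATP-based luminescence after 10 min room-temperature reagent incubation reported viability.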
DT40 TDP1 no CPT – qHTS for Inhibitors of human tyrosyl-DNA phosphodiesterase 1 (TDP1): qHTS in cells in absence of CPT | DT40 Tdp1-/- hTDP1 cells, no CPT, ATP luminescence, 48 h | Potency, µM (top dose mostly 46.2 µM), without a hit: at the top dose activity change, negative = growth inhibition, usual class: inhibitors | 420,000 tested, 15% active | AID 686978, 2013; further: potency means the concentration at half of the fitted maximal effect; nearly all actives have a fitted effect of over 55% in size
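Stably hTDP1-transfected Tdp1-null chicken DT40 cells were treated with library compounds minus camptothecin and grown for at least 48 hr at 37 °C, after which cellular ATP was quantified by luminescence.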
Numbers without * were called inactive; i = inactive; ? = inconclusive; nt = no result given; [ ] = remark or other dose. The entries come from a sample that favours hits as a whole. Unless noted, the call rests on the fitted dose curve; in most records, active means well fitted curve in the direction sought with a large enough effect; inconclusive means small, poorly fitted or top-dose-only effect, or another doubt; inactive means no such curve, though single readings can be large; an effect the other way counts as inactive or inconclusive. Unless noted, on the % scale 0 is the no-effect control and ±100 the full control effect.

SMILES	HT1080-NT tox	IL-1B inflam inh	ALOX12 inh	DT40 TDP1 CPT	HT1080 IDH1KD tx	DT40 TDP1 no CPT
O=C(Nc1cccc(OC(F)(F)F)c1)c1cccc2c(-c3cccnc3)coc12	?	-27.9	nt	23.1µM*	?	20.6µM*
CCOC(=O)n1c(SCC(N)=O)nc2ccccc21	7.2%	-8.9	-13.0%	1.2%	7.7%	4.5%
CCc1sc(C(=O)Nc2cccnc2)cc1Br	-16.2%	-21.9	25.1µM*	-27.7%	-6.7%	-7.3%
Cc1csc(=Nc2ccc(S(=O)(=O)N3CCOCC3)cc2)n1Cc1ccco1	1.1%	-8.4	-2.9%	23.1µM*	7.2%	23.1µM*
COc1cc(OC)c(C2=CCN(S(=O)(=O)N3CCOCC3)CC2)c(OC)c1	nt	nt	13.8%	nt	nt	nt
COc1ccccc1Cn1ccnc1SCC(=O)Nc1ccc(C)cc1	nt	nt	0.7%	nt	nt	nt
CC(C)(C)n1ncc2c(=O)n(Cc3ccc(Cl)cc3Cl)cnc21	-3.6%	?	26.6%	16.4µM*	0.2%	14.6µM*
Oc1cccc(C2c3[nH]c4ccccc4c3CCN2Cc2ccc3c(c2)CCO3)c1 (stereo unspecified)	20.6µM*	-93.1*	36.9%	?	23.1µM*	20.6µM*
O=c1[nH]c(=O)c2cc([N+](=O)[O-])cc([N+](=O)[O-])c2[nH]1	0.7%	-73.5*	2.3%	?	-11.3%	?
CCCn1ccnc1CN1CCCC12CCN(c1ccc(C(F)(F)F)cn1)CC2	nt	nt	66.8%	nt	nt	nt
Cc1ccccc1OCc1nc2ccccc2c(=O)n1/N=C/c1cn[nH]c1-c1ccccc1	?	-52.7*	6.4%	?	?	20.6µM*
CC(=O)N1c2ccccc2C2(O)N=C(C)SC12 (stereo unspecified)	9.5%	0.0	nt	16.4µM*	6.6%	?
OCCN1CCN(CC(O)COc2ccc(C34CC5CC(CC(C5)C3)C4)cc2)CC1 (stereo unspecified)	18.4µM*	-97.3*	?	5.17µM*	23.1µM*	5.17µM*
CCN1CCCc2cc(CN(CCN3CCOCC3)C(=S)Nc3ccccc3OC)ccc21	-4.2%	-3.3	-10.7%	?	-0.1%	16.4µM*
Cc1nc2cncnc2n(C2CC2)c1=O	nt	nt	0.0%	0.2%	nt	2.7%
COc1ccc(Nc2nc(Nc3ccc(F)cc3)nc3nccnc23)cc1	nt	nt	1.7%	nt	nt	nt
Cc1nc2ccc(C(=O)N3c4ccccc4N=C(c4ccc(C(F)(F)F)cc4)C3C(=O)NC(C)(C)C)cc2[nH]1 (stereo unspecified)	?	37.2	-1.9%	?	?	14.6µM*
Cc1ccc2c(c1)C(O)(C1COC(C)(C)CC1=O)C(=O)N2C (stereo unspecified)	13.8%	40.1	2.9%	5.17µM*	23.4%	3.26µM*
Fc1ccc(NC(=S)NCc2ccccc2Cl)cc1	6.6%	-71.0*	?	-0.2%	1.1%	-3.8%
CCOC(=O)c1ccc(NC(=O)c2sc3nc(-c4ccc(F)cc4)cn3c2C)cc1	nt	nt	-29.3%	nt	nt	nt
c1ccc(CN2CCC3(CCCc4ccccc43)CC2)cc1	?	3.3	-2.4%	?	16.4µM*	16.4µM*
CCOC(=O)C(C#N)C(C#N)c1ccccc1 (stereo unspecified)	nt	nt	-3.7%	nt	nt	nt
CCCCN1C(=O)Cc2c1nc(N)c1c(N)nc(N(CCC)CCC)c(C#N)c21	-3.7%	29.8	?	-15.5%	1.0%	-8.7%
CC(C)(C)CC(C)(C)N=C1Nc2ccc([N+](=O)[O-])cc2N[C@]12C[C@H]1CCCC(=O)N3CC[C@@H](C2)[C@@H]13	nt	nt	nt	17.8µM*	nt	11.2µM*
CCCOc1ccccc1C(=O)Nc1ccc(S(=O)(=O)N2CCN(C)CC2)cc1	-18.7%	-16.0	-10.2%	18.4µM*	-8.7%	16.4µM*
SMILES	HT1080-NT tox	IL-1B inflam inh	ALOX12 inh	DT40 TDP1 CPT	HT1080 IDH1KD tx	DT40 TDP1 no CPT
COc1cccc(NS(=O)(=O)c2ccc3[nH]c4c(c3c2)CCCCCC4)c1	nt	nt	6.4%	16.4µM*	nt	20.6µM*
O=C(CN1CCN(c2cccc(Cl)c2)CC1)NCc1ccccc1	-4.4%	-8.2	8.6%	-20.6%	-10.0%	?
COc1ccc(/C=C2\Oc3ccccc3C2=O)cc1	9.6%	-5.6	?	?	-2.5%	18.4µM*
C=CC[C@@H](CC(=O)N(CCO)Cc1ccccc1)C(=O)N[C@H](COC(=O)[C@@H](CC=C)CC(=O)OC(C)(C)C)Cc1ccccc1	-14.0%	?	-0.6%	18.4µM*	-27.0%	?
Cc1noc2c(N3CCOCC3)cc(-c3ccsc3)nc12	nt	nt	23.7%[176 µM]	nt	nt	nt
COc1c(Cl)cc(Cl)cc1/C=C/C(=O)c1ccc(NC(=O)c2cccs2)cc1	20.6µM*	-103.9*	-3.6%	2.31µM*	?	2.59µM*
C[C@@]12C(=O)Nc3cc(Cl)ccc3C(=O)N1[C@H]1c3cc(Br)ccc3OC[C@@H]1[C@@H]2c1ccccc1	?	-22.7	-4.0%	14.6µM*	?	23.1µM*
COc1ccc(CN2CCN(C/C=C/c3ccccc3)CC2)cc1OC	nt	nt	0.0%	nt	nt	nt
COc1cc([C@H]2OC[C@H]3[C@@H]2CO[C@H]3c2ccc(O)c(OC)c2)ccc1O	12.3%	35.8	-0.8%	6.2%	7.5%	-19.3%
CC(C)S(=O)(=O)c1ncc(CN(C)Cc2ccsc2)n1CCc1ccccc1	nt	nt	15.4%	nt	nt	nt
COCCOC(=O)C1=C(C)NC(=O)NC1c1c(F)cccc1Cl (stereo unspecified)	8.9%	4.8	1.4%	-0.6%	8.0%	1.5%
COC(=O)[C@@]12CCCN1[C@H](c1ccc(-c3ccc(OC)cc3)cc1)[C@@H]1C(=O)N(C)C(=O)[C@@H]12	-2.0%	7.0	-14.9%	18.4µM*	-1.0%	20.6µM*
COc1ccc(-n2nc(C(=O)NCC(=O)NCCCN3CC(C)CC(C)C3)c3ccccc3c2=O)cc1Cl (stereo unspecified)	?	-70.7*	-26.8%	-12.2%	?	?
Cc1ccc(Cn2c(C3CCN(C(=O)c4ccc5c(c4)OCO5)CC3)n[nH]c2=O)cc1	nt	nt	-10.6%	nt	nt	nt
COc1ccc(NC(=O)Cn2nc(N3CCCCC3)c3ccccc3c2=O)cc1	nt	nt	1.0%	nt	nt	nt
Cc1ccc(-c2noc3ncnc(NC4CCCC4)c23)cc1	nt	nt	6.7%	nt	nt	nt
